Compounds with a hit are over-represented: about 2.2% of the library has one in this group of screens.
MEKK2 mut-MEK5 = signal of MEK5 binding to mutant human MEKK2 PB1 domain. bead flow cytometry, Alexa488-MEK5 binding to MEKK2 mutant. percent response, % at 10 µM. hit rate 0.35% among 290,000; in the data active = percent response above about 24%, passing the limit was not always enough
MEKK2 WT-MEK5 = raises or lowers MEK5 binding to wildtype human MEKK2 PB1 domain. Q9Y2U5. bead flow cytometry, Alexa488-MEK5 binding to MEKK2 WT; actives lie on both sides. binding response (% of control), % at 10 µM. hit rate 1.1% among 290,000. AID 1531; in the data active = binding response below about 67% or above about 130%
MEKK3 PB1 HTS = MEKK3-MEK5 PB1 interaction, increase or decrease; bead-based flow cytometry, Alexa488-MEK5 binding to MEKK3; actives lie on both sides; 0 = blocked by unlabeled MEK5, 100 = vehicle; hit rate 1.4% among 290,000; AID 1529; binding response (% of control), % at 10 µM;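 active = binding response more than 3 SD above or below the average of its plate-row segment, actives on both sides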;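 also: Alexa488 bead fluorescence after subtracting the streptavidin-only scavenger bead signal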
Target sequence (Q99759 whole entry, looked up): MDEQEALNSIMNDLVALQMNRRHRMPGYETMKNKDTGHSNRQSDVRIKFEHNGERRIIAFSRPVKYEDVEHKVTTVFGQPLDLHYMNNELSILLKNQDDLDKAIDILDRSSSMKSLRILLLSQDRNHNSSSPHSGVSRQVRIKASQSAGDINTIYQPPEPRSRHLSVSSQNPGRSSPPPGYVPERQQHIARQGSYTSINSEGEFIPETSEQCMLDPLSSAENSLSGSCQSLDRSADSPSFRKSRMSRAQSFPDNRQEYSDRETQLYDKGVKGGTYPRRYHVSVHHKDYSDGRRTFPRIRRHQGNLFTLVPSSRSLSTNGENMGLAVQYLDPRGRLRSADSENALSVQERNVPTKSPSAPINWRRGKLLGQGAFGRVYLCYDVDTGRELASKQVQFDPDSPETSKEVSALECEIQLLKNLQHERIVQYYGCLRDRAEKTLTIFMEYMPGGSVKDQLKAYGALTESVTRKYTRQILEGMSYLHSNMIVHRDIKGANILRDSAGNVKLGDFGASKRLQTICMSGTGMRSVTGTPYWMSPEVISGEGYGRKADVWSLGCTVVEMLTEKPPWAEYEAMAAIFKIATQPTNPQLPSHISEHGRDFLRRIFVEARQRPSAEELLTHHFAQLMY
VLA-4 inh = inhibition in a human VLA-4 binding assay | P13612 | VLA-4 expressing cells, ligand binding flow cytometry | inhibition, % (about 7 µM as worked out from the volumes in the protocol) | hit rate 0.2% among 330,000 | AID 2557; in the data active = inhibition above about 50%
MEKK2wt confirm = raises or lowers MEK5 binding to wildtype human MEKK2, retest; shares compounds with MEKK3 PB1 HTS; bead flow cytometry, Alexa488-MEK5 binding to MEKK2 WT; actives lie on both sides; AID 1892; hit rate 2.4% among 5,900; binding response (% of control), % at 10 µM; in the data active = binding response below about 16% or above about 210%; inactive = in between
MEKK2mut-MEK5 = signal of MEK5 binding to mutant human MEKK2, retest; percent response, % at 10 µM; shares compounds with MEKK3 PB1 HTS; bead flow cytometry, Alexa488-MEK5 binding to MEKK2 mutant; hit rate 2% among 5,900; in the data active = percent response mostly above about 71%, no sharp cut-off; inactive = mostly below about 38%;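 also: higher means compound restores mutant binding toward wildtype level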
MEKK3 confirm = MEKK3-MEK5 PB1 inhibition, single concentration confirmation. shares compounds with MEKK3 PB1 HTS. bead flow cytometry, Alexa488-MEK5 binding to MEKK3; active compounds read low. binding response (% of control), % at 10 µM. hit rate 1.8% among 5,900. AID 1894;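 active = binding response below 72% of control, or above a set upper limit, though filed actives all read lower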;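 also: 100% = DMSO only wells and 0% = binding blocked by excess unlabeled MEK5; lower values mean stronger disruption of MEK5 binding to MEKK3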
* hit, by the source's call; x = not tested or not shown; [ ] = another dose, or the depositor's remark.

SMILES | MEKK2 mut-MEK5 | MEKK2 WT-MEK5 | MEKK3 PB1 HTS | VLA-4 inh | MEKK2wt confirm | MEKK2mut-MEK5 | MEKK3 confirm
Cn1cc2cc([N+](=O)[O-])ccc2n1 | -4 | 106 | 107 | 5 | x | x | x
CCCCCc1cc(=O)oc2c(C(CCN3CCCCC3)c3ccc4c(c3)OCO4)c(OC)cc(OC)c12 (centres undefined) | 50* | 203* | 110 | 3 | 226* | 73* | 108
COCC(=O)Nc1cc(C(=O)Nc2ccccc2C)ccc1Cl | -12 | 83 | 82*[inhibitor] | -9 | 94 | -9 | 98
Cc1nc(SCC(=O)NCC(F)(F)F)c2c(-c3cccs3)csc2n1 | 0 | 104 | 128* | 4 | 96 | -5 | 100
O=C(NC(=S)NCc1cccnc1)c1ccccc1[N+](=O)[O-] | -6 | 2.0*[inhibitor] | 2.0*[inhibitor] | 21 | 91 | -6 | 96
COc1ccc(NS(=O)(=O)c2ccc(NC(=O)C(CCSC)NC(N)=O)cc2)cc1 (centres undefined) | 13 | 113 | 109 | 24 | x | x | x
OC(COC(c1ccccc1)c1ccccc1)CN1CCc2ccccc2C1 (centres undefined) | 6 | 102 | 103 | 5 | x | x | x
CCn1cc([N+](=O)[O-])c(C(=O)Nc2ccn(Cc3ccccc3F)n2)n1 | 8 | 100 | 97 | 0 | x | x | x
CCCP(=O)(CCC)CCP(=O)(c1ccccc1)c1ccccc1 | 0 | 96 | 63*[inhibitor] | -7 | 97 | -4 | 94
COc1cccc(CNC(=O)CC2C(=O)NCCN2CCCc2ccccc2)c1 (centres undefined) | 15 | 129 | 108 | 13 | x | x | x
O=c1[nH]c(SCc2ccccc2[N+](=O)[O-])nc2nc[nH]c12 | 12 | 50 | 45*[inhibitor] | -16 | 102 | 4 | 106
CCOC(=O)c1ccc(N2CCN(c3ccccc3F)CC2)c(NC(=O)Nc2ccccc2)c1 | 9 | 30*[inhibitor] | 102 | -10 | 106 | -2 | 103
O=C1C2C3C=CC(C3)C2C(=O)N1c1ccc2ccccc2c1 (centres undefined) | 26* | 116 | 114 | -4 | 99 | -4 | 99
CN(c1ccccc1)S(=O)(=O)c1cccc(NC(=O)C2=NNC(=O)CC2)c1 | x | x | x | 14 | x | x | x
Cc1ccc(C)c(CN2CCC(CNC(=O)Nc3ccc(Br)cc3F)CC2)c1 | 22 | 140* | 109 | 11 | 148 | 18 | 104
CCOC(=O)C(CCSC)Nc1nc(Cl)nc(Nc2ccc(Cl)cc2)n1 (centres undefined) | -2 | 97 | 101 | -26 | x | x | x
Cn1c(Cc2ccc3c(c2)OCO3)nnc1SCC(=O)NC(C)(C)C | -12 | 64 | 65*[inhibitor] | -12 | 104 | -2 | 103
Cc1oc(-c2ccccc2Cl)nc1Cn1cccc1C1=NC(c2ccccc2)CO1 (centres undefined) | -13 | 29*[inhibitor] | 19*[inhibitor] | -4 | 103 | -1 | 103
O=C(OCn1nnc2ccccc2c1=O)c1cccc(S(=O)(=O)N2CCOCC2)c1 | x | x | x | 34 | x | x | x
COc1ccc(/C=N/Nc2ccc(C(F)(F)F)cc2[N+](=O)[O-])cc1O | 0 | 102 | 131* | 19 | 103 | 4 | 99
Cc1cccc(C2c3[nH]c4ccccc4c3CCN2Cc2cccn2-c2ncccn2)c1 (centres undefined) | 30 | 149* | 110 | 3 | 109 | 5 | 102
COc1ccc(NC(=O)CN(C)C(=O)CN2C(=O)NC3(CCCC3)C2=O)cc1 | x | x | x | 5 | x | x | x
COc1ccc(S(=O)(=O)NCCc2c[nH]c3ccc(C)cc23)cc1 | 2 | 103 | 101 | -6 | x | x | x
CCOc1ccc(CCNC(=O)c2cccc(S(=O)(=O)N3CCN(C(C)=O)CC3)c2)cc1OCC | x | x | x | 8 | x | x | x
CCCCn1c(N)c(-c2nc3ccccc3s2)c2c([N+](=O)[O-])nn(C)c(=O)c21 | -3 | 100 | 82*[inhibitor] | -1 | 112 | 5 | 97
SMILES | MEKK2 mut-MEK5 | MEKK2 WT-MEK5 | MEKK3 PB1 HTS | VLA-4 inh | MEKK2wt confirm | MEKK2mut-MEK5 | MEKK3 confirm
COc1cc2c(cc1NC(=O)Nc1ccccc1)oc1ccccc12 | 18 | 140* | 105 | 7 | 157 | 16 | 96
Cc1ccc(C)c(-n2c(SCC(=O)Nc3nonc3C)nnc2-c2ccoc2C)c1 | 2 | 99 | 101 | -2 | x | x | x
N=C(N)SCc1cn(-c2ccccc2)nc1-c1ccc(Br)cc1 | 107* | 256* | 115 | x | 265* | 105* | 113
CCOc1ccc(S(=O)(=O)N2CCC(C(=O)NCc3cccnc3)CC2)cc1C | -2 | 97 | 101 | 8 | x | x | x
CCOc1ccc(NC(=S)NC(=O)c2cccnc2)c([N+](=O)[O-])c1 | 10 | 116 | 107 | 0 | x | x | x
COc1ccc(-c2cc(C#N)nc(N3CCNCC3)n2)cc1 | 57* | 215* | 84 | 18 | 223* | 71* | 95
Cc1ccc(C(C(=O)NC2CCCC2)N(Cc2cccs2)C(=O)CNC(=O)c2cccs2)o1 (centres undefined) | 4 | 103 | 92 | 4 | x | x | x
O=C(CCC1CCCC1)NNC(=O)c1ccc(F)cc1 | x | x | x | 7 | x | x | x
CC1CC1C(=O)N(CCC1=CCCCC1)c1c(N)n(Cc2ccccc2)c(=O)[nH]c1=O (centres undefined) | x | x | x | 3 | x | x | x
C=CCC1(N(C(C)=O)c2ccccc2)CCCCC1 | -10 | 89 | 93 | -3 | x | x | x
CCOC(=O)Cc1csc(NC(=O)CCC(=O)O)n1 | 0 | 101 | 93 | -2 | x | x | x
Cc1cccc(N2C(S)=C(C#N)C(=O)NC2c2ccco2)c1 (centres undefined) | -12 | 81 | 101 | -5 | x | x | x
Cc1ccc2oc(=O)n(CC(=O)OCCC(C)C)c2c1 | -3 | 71 | 74*[inhibitor] | -2 | 102 | -4 | 101
Cn1c(=O)c2cc(S(=O)(=O)NC(Cc3ccccc3)C(=O)NCC3CCCO3)ccc2n(C)c1=O (centres undefined) | 4 | 123 | 138* | 8 | 96 | -4 | 97
CCCOc1ccc(C(CC(=O)O)NC(=O)c2ccc3c(c2)OCO3)cc1 (centres undefined) | -42 | 1.0*[inhibitor] | 2.0*[inhibitor] | -1 | 100 | -1 | 96
C#CCOCCOCCOCCNc1nc(N2CCN(C(=O)[C@H](CCCCN)n3cc([C@@H](N)C(C)CC)nn3)CC2)nc(N2CCN(C(=O)[C@H](CCCCN)n3cc([C@@H](N)CO)nn3)CC2)n1 (some centres undefined) | -29 | 107 | 90 | -2 | x | x | x
CCCCOc1ccc(CC(=O)NCC(=O)O)cc1 | -2 | 92 | 57*[inhibitor] | 13 | 99 | 3 | 105

Screening results: PubChem, NMMLSC
